High-throughput results: PubChem, several laboratories
Mcl1-Bid inh: Mcl-1/Bid interaction inhibition | Q07820 | TR-FRET Mcl-1/Bid-Dy647 peptide binding, 1536-well | inhibition, % at 21.7 µM | actives 0.97% (n = 220,000);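 active = compounds that cut the binding signal by more than half at the single screening dose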;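 note: His-tagged Mcl-1 with europium anti-His antibody binding Bid BH3 peptide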
Target sequence (Q07820 whole entry, looked up): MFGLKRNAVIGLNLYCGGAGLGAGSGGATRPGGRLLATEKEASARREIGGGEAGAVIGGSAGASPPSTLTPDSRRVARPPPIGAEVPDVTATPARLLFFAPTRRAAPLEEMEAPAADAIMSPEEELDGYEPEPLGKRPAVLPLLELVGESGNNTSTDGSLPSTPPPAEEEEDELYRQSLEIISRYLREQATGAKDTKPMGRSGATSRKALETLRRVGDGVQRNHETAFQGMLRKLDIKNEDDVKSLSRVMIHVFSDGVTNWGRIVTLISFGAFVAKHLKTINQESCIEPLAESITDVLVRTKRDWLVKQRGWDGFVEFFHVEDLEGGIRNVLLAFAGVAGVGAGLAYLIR
Mcl1 Noxa PPI: disrupts binding of human Mcl-1 to Noxa peptide; TR-FRET Mcl-1/Noxa peptide binding, 2 h; inhibition, % at 21.7 µM; actives 1.5% (n = 220,000); AID 1022;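 active = compounds that cut the protein-peptide binding signal by more than 50% relative to plate controls in a single-dose test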;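 note: His-tagged Mcl-1 with rhodamine Noxa BH3 peptide and terbium anti-His antibody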
MCL1 BIM primary: MCL1-BIM-BH3 interaction inhibition (human). GST-MCL1 / FITC-Bim-BH3 fluorescence polarization. inhibition, % at 10.9 µM. Q07820. actives 0.68% (n = 320,000);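 active = inhibition above the mean inhibition of all tested compounds plus 3 SD, set per campaign, cut at about 40% in these data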;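 note: higher means more loss of mP so more displacement of Bim peptide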
BCLXL inh: blocks human Bcl-xL binding to Bim BH3 peptide. GST-Bcl-xL / FITC-Bim BH3 peptide fluorescence polarization. Q07817. inhibition, % at 10.9 µM. AID 2129. actives 0.7% (n = 320,000);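 active = inhibition above the mean of all tested compounds plus 3 SD, cutoff set per campaign, cut at about 30% in these data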;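 note: inhibitors lower millipolarization by displacing the labeled peptide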
Bim-Mcl-1: disrupts Bim peptide binding to human Mcl-1 | Q07820 | Bead-based flow cytometry, Bim peptide-Mcl-1 binding | inhibition, % at 10 µM | actives 0.1% (n = 190,000) | AID 1009; in the data active = inhibition above about 40%
GLD-1 RNA inh: GLD-1-TGE RNA interaction inhibition (C. elegans); purified GLD-1 + fluorescein TGE RNA, fluorescence polarization; inhibition, % at 5.96 µM; actives 0.44% (n = 320,000); AID 2280;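 active = percent inhibition above a per-plate cutoff, the plate mean of test compounds plus 3 SD, cut at about 30% in these data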
Target sequence (Q17339 whole entry, looked up): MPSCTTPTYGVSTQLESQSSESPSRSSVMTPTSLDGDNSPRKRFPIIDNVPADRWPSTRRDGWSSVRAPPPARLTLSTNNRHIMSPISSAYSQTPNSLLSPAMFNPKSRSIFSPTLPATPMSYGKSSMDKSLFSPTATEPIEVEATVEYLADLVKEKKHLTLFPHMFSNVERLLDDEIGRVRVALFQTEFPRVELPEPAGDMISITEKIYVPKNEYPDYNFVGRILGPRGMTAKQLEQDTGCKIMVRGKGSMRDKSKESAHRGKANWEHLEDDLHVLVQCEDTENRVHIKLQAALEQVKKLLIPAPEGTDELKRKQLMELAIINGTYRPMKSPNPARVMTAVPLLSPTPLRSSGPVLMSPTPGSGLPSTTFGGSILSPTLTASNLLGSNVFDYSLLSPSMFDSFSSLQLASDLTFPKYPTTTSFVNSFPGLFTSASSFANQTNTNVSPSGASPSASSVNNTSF
BCLXL inh confirm: counter-screen for MCL1 inhibitors: confirmation of human Bcl-xL inhibitors; actives 54% (n = 1,700); inhibition, % at 10.9 µM; GST-Bcl-xL / FITC-Bim BH3 peptide FP binding; shares compounds with MCL1 BIM primary;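 active = inhibition above a cutoff equal to the mean inhibition of all tested compounds plus 3 SD, cut at about 30% in these data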
MCL1 BIM confirm: confirmation of human MCL1 and BIM-BH3 interaction inhibitors; shares compounds with MCL1 BIM primary; GST-MCL1 / FITC-Bim-BH3 fluorescence polarization; actives 61% (n = 1,700); inhibition, % at 10.9 µM;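 active = inhibition above the average of all tested compounds plus 3 SD, cut at about 40% in these data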
Each line names hits and unclear results; the compound was inactive in the other large screens (follow-up assays come after a bar, where shown). Hits are enriched below; roughly 2.3% of the tested compounds scored in any of these assays.

COc1ccc2noc3c2c1C(=O)c1ccccc1-3	MCL1 BIM primary 117, BCLXL inh 116, GLD-1 RNA inh 91 (no result: Mcl1-Bid inh, Mcl1 Noxa PPI, Bim-Mcl-1) | BCLXL inh confirm 110 | MCL1 BIM confirm 121
CN1CC=C2C(C#N)=C(N)C(C#N)(C#N)C(c3ccsc3)C2C1 (stereo unspecified)	MCL1 BIM primary 117.4, BCLXL inh 105.9, GLD-1 RNA inh 70.2 | BCLXL inh confirm inactive | MCL1 BIM confirm inactive
CC(C)Nc1nnc(Sc2ccc(Cl)cc2[N+](=O)[O-])s1	none
CCN(c1ccc(NS(=O)(=O)c2cc(Cl)ccc2Cl)cc1)C(C)C	none
COc1ccc(S(N)(=O)=O)cc1C(=O)NC1CCCc2ccccc21 (stereo unspecified)	none (no result: Mcl1-Bid inh, Mcl1 Noxa PPI, Bim-Mcl-1)
COc1ccccc1NC(=O)CSc1sc2c(O)cc(=O)[nH]c2c1C#N	MCL1 BIM primary 45 (no result: Mcl1-Bid inh, Mcl1 Noxa PPI, Bim-Mcl-1) | BCLXL inh confirm inactive | MCL1 BIM confirm inactive
Cc1c(NCc2cc(Cl)cc(Cl)c2O)c(=O)n(-c2ccccc2)n1C	none
O=C(NCCN1CCN(c2ccc([N+](=O)[O-])cc2)CC1)NCc1ccccc1	none (no result: Mcl1-Bid inh, Mcl1 Noxa PPI, Bim-Mcl-1)
O=C1c2ccccc2-c2onc3ccc(NCCCn4ccnc4)c1c23	Mcl1-Bid inh 60, MCL1 BIM primary active, BCLXL inh active, Bim-Mcl-1 63, GLD-1 RNA inh 198 | BCLXL inh confirm 181 | MCL1 BIM confirm 200
COc1cc2c3nnc(-c4ccc(F)cc4)c-3cn(Cc3ccc(F)cc3)c2cc1OC	MCL1 BIM primary 58, BCLXL inh 72 | BCLXL inh confirm 84 | MCL1 BIM confirm 83
Cc1ccc(OC(=O)C2CSC3(C)CCC(=O)N23)c(Br)c1 (stereo unspecified)	none (no result: Mcl1-Bid inh, Mcl1 Noxa PPI, Bim-Mcl-1)
COc1ccc(N=Nc2nc3cc(Br)c(Br)cc3n2C)c(OC)c1	MCL1 BIM primary active, BCLXL inh active, GLD-1 RNA inh 198 | BCLXL inh confirm 176 | MCL1 BIM confirm active
CC(C)Cn1c(N)c(C(=O)COC(=O)CC23CC4CC(CC(C4)C2)C3)c(=O)n(C)c1=O	none
O=C(O)c1cc2nc3c(c(C(F)(F)F)n2n1)CCc1ccccc1-3	none
C=CCN1C=C2C(=O)C(C)(OC(=O)CCC(=O)OC)C(=O)C(Br)=C2C=C1c1ccc(OC)cc1 (stereo unspecified)	MCL1 BIM primary 74.1, BCLXL inh 70.9 (no result: Bim-Mcl-1) | BCLXL inh confirm 52.0 | MCL1 BIM confirm 56.1
Cc1c(NCc2nc3ccccc3[nH]2)c(=O)n(-c2ccccc2)n1C	MCL1 BIM primary 55 | BCLXL inh confirm 41 | MCL1 BIM confirm 55
Cc1ccc(OCC(=O)N/N=C/C=C/c2ccco2)cc1	MCL1 BIM primary 40 | BCLXL inh confirm 55 | MCL1 BIM confirm 71
Cc1ccc(C(=O)O)cc1N1C(=O)c2cccc3c([N+](=O)[O-])ccc(c23)C1=O	MCL1 BIM primary 102, BCLXL inh 82, GLD-1 RNA inh 50 (no result: Mcl1-Bid inh, Mcl1 Noxa PPI, Bim-Mcl-1) | BCLXL inh confirm 47 | MCL1 BIM confirm 76
C#CCOCCOCCOCCNc1nc(N2CCN(C(=O)[C@H]([C@@H](C)O)n3cc(CCCCN)nn3)CC2)nc(N2CCN(C(=O)[C@H](C)n3cc(CCCN=C(N)N)nn3)CC2)n1	none
O=C(O)C1Nc2ccc(OC(F)(F)F)cc2C2C=CCC12 (stereo unspecified)	MCL1 BIM primary 106, BCLXL inh 48 (no result: Mcl1-Bid inh, Mcl1 Noxa PPI, Bim-Mcl-1) | BCLXL inh confirm inactive | MCL1 BIM confirm 67
Cc1noc(NS(=O)(=O)c2ccc(NC(=O)CCC3CCCC3)cc2)c1C	none
COC(=O)CCC(=O)OC1(C)C(=O)C=C2C=C(C3CC3)OC=C2C1=O (stereo unspecified)	MCL1 BIM primary 55, BCLXL inh 54, GLD-1 RNA inh 67 (no result: Mcl1-Bid inh, Mcl1 Noxa PPI, Bim-Mcl-1) | BCLXL inh confirm 48 | MCL1 BIM confirm 70
O=c1[nH]n2c(=O)c3c([nH]c2c1N=Nc1cccc(Cl)c1)CCC3	Mcl1 Noxa PPI 58, MCL1 BIM primary 42 | BCLXL inh confirm inactive | MCL1 BIM confirm inactive
COc1ccccc1C(NC(C)=O)c1cc(Cl)c2cccnc2c1O (stereo unspecified)	none (no result: Mcl1-Bid inh, Mcl1 Noxa PPI, Bim-Mcl-1)
CCOc1ccc(C(=O)OCC(=O)N2CCCC2)cc1OCC	none (no result: Mcl1-Bid inh, Mcl1 Noxa PPI, Bim-Mcl-1)
O=C(COc1ccccc1)NC(=S)Nc1cccc([N+](=O)[O-])c1	none
O=c1[nH]c2cc3c(cc2cc1CN(Cc1ccc2c(c1)OCO2)Cc1nnnn1CC1CCCO1)OCO3 (stereo unspecified)	MCL1 BIM primary 74, BCLXL inh 70, GLD-1 RNA inh 65 | BCLXL inh confirm inactive | MCL1 BIM confirm inactive
CC(C)c1nc2n[nH]c(N)c2c2c1CSC(C)(C)C2	none
CCc1cc(=O)oc2cc(C)cc(OC(C)C(=O)NCc3cccnc3)c12 (stereo unspecified)	none (no result: Mcl1-Bid inh, Mcl1 Noxa PPI, Bim-Mcl-1)
COCCCn1c(=O)/c(=C\c2ccccc2OC(F)F)s/c1=C(/C#N)C(=O)NCCOC	none (no result: Bim-Mcl-1)
COc1cccc(/C=C2\N=C(c3c(-c4ccccc4)noc3C)OC2=O)c1	none
O=S1(=O)CCOC[C@H](c2ccccc2)N1Cc1cccc(F)c1	none (no result: Mcl1-Bid inh, Mcl1 Noxa PPI, Bim-Mcl-1)
Clc1ccccc1-c1ccc(CN2CCN(c3ccccc3)CC2)o1	MCL1 BIM primary 133 | BCLXL inh confirm inactive | MCL1 BIM confirm inactive
COc1ccc(C2=CC3=C(Br)C(=O)C(C)(OC(=O)c4cccs4)C(=O)C3=CO2)cc1 (stereo unspecified)	MCL1 BIM primary 42 (no result: Mcl1-Bid inh, Mcl1 Noxa PPI, Bim-Mcl-1) | BCLXL inh confirm inactive | MCL1 BIM confirm 51
Cc1ccccc1-c1nc(Cc2ccccc2)no1	MCL1 BIM primary 44 | BCLXL inh confirm inactive | MCL1 BIM confirm inactive
COc1cccc(NC(=O)c2ccncc2)c1	none
c1ccc(N2CCN(c3nc(-c4cccs4)nc4ccccc34)CC2)cc1	none
O=C(O)CSc1cc(NS(=O)(=O)c2ccc(Br)cc2)c2ccccc2c1O	MCL1 BIM primary 42 (no result: Mcl1-Bid inh, Mcl1 Noxa PPI, Bim-Mcl-1) | BCLXL inh confirm 35 | MCL1 BIM confirm 79
COc1ccc(/C=C/C(=O)Oc2cccc(/C=N/NC(=O)COc3c(C)cccc3C)c2)cc1	none
O=C(O)COc1ccccc1C(Nc1ccccn1)c1cc(Cl)c2cccnc2c1O (stereo unspecified)	Mcl1-Bid inh 74.4, Mcl1 Noxa PPI 90.6, MCL1 BIM primary 78.6 | BCLXL inh confirm inactive | MCL1 BIM confirm 88.7
C#CCN1C(=O)S/C(=C\c2ccc(-c3ccc(C(=O)O)cc3C)o2)C1=O	MCL1 BIM primary 66 (no result: Mcl1-Bid inh, Mcl1 Noxa PPI, Bim-Mcl-1) | BCLXL inh confirm inactive | MCL1 BIM confirm inactive
Cn1c(SCC(=O)Nc2ccc(F)cc2)nnc1C1CC1	MCL1 BIM primary 176 (no result: Mcl1-Bid inh, Mcl1 Noxa PPI, Bim-Mcl-1) | BCLXL inh confirm inactive | MCL1 BIM confirm inactive
COc1ccc2oc(C(=O)OC(C)C(=O)NCc3ccccc3)c(C)c2c1 (stereo unspecified)	MCL1 BIM primary 44 (no result: Mcl1-Bid inh, Mcl1 Noxa PPI, Bim-Mcl-1) | BCLXL inh confirm inactive | MCL1 BIM confirm inactive
Cc1ccc(-c2[nH]c(=O)n3ccncc23)s1	MCL1 BIM primary 57, BCLXL inh 58 | BCLXL inh confirm 66 | MCL1 BIM confirm 91
Cc1ccc(S(=O)(=O)Nc2cccnc2)c(C)c1C	none (no result: Mcl1-Bid inh, Mcl1 Noxa PPI, Bim-Mcl-1)
